In the library only some 3.5% were active in any assay of this set; here they are far more common.
FBW7 activator: human FBW7 E3 ligase activation, primary screen; normalized activity (activation), % at 26.1 µM; Q969H0; AlphaScreen FBW7–phospho-cyclin E peptide binding, activator screen; AID 1259310; hit rate 0.13% among 650,000; in the data active = normalized activity above about 1.9%;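 also: purified mutant Fbw7 with reduced substrate affinity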
TEAD-YAP inh: TEAD-YAP interaction inhibition; inhibition, % at 9.12 µM; HEK-TIYL cells, TEAD-Gal4/YAP UAS-luciferase luminescence; hit rate 1.4% among 640,000; AID 1259422; in the data active = inhibition above about 32%
MITF inh: inhibitors of human MITF | hit rate 0.91% among 650,000 | O75030 | AlphaScreen MITF homodimerization, bead proximity signal | inhibition, % at 2.6 µM; in the data active = inhibition above about 50%
GPR151 ag: activates the human receptor GPR151; Q8TDV0; PathHunter beta-arrestin GPR151 cells, luminescence; activation, % at 11.2 µM; hit rate 1% among 650,000; AID 1508602; in the data active = activation above about 4.9%
Target sequence (Q8TDV0 whole entry, looked up): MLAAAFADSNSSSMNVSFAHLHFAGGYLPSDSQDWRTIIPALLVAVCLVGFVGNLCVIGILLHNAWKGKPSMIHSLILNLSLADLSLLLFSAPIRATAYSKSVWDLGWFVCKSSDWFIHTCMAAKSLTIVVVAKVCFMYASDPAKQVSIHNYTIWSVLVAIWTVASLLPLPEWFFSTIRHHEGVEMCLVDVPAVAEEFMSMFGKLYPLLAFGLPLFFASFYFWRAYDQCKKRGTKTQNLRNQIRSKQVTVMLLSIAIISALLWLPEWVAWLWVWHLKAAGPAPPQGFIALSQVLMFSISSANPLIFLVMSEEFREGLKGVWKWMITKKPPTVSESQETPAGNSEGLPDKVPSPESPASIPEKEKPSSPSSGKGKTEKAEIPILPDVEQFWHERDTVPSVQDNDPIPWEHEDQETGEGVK
GPR151 confirm: confirmation of human GPR151 activators. shares compounds with GPR151 ag. GPR151 PathHunter beta-arrestin cells, luminescence, 90 min; % of EA-reagent control over plate median. activation, % at 11.2 µM. 6,700 tested, under 10 active. AID 1508609;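 active = mean percent activation across replicates above the confirmation screen cutoff of 4.91%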
GPR119 counter: activates human GPR119 in a GPR151 counter-screen; shares compounds with GPR151 ag; GPR119 PathHunter beta-arrestin cells, luminescence, 90 min; 0 = compound-well median, 100 = enzyme-acceptor control; activation, % at 11.2 µM; hit rate 0.3% among 6,700;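 active = mean percent activation in the counterscreen above 29.09%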;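 also: counterscreen on off-target GPR119 to flag nonselective hits from the GPR151 activator screen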
Hits are given with their value; - = inactive; . = not tested or not shown.

SMILES	FBW7 activator	TEAD-YAP inh	MITF inh	GPR151 ag	GPR151 confirm	GPR119 counter
CCOc1cc(/C=N/N=C2/NC(=O)CS2)cc(Cl)c1O	-	-	-	7.1	-	-
CCN(CC)c1ccc(/C=N/NC(=O)c2c(C)nnn2-c2nonc2N)cc1	-	-	-	-	.	.
COC(=O)c1c(-c2cccc(C)c2)csc1NC(=O)C1CCCCC1C(=O)O (centres undefined)	-	-	-	-	.	.
Cc1ccc(C)c(N2CCN(Cc3cccnc3)CC2)c1	-	-	-	-	.	.
COc1cccc(-c2cc(=O)c3ccccc3o2)c1N	-	-	-	-	.	.
CCOC(=O)c1nn(CCO)c2c1CN(Cc1cccc(Cl)c1)CC2	-	-	-	10	-	-
Cc1ccccc1NC(=O)c1ccc(N)cc1	-	-	-	-	.	.
O=c1[nH]c(=O)c2sc3nc(-c4ccncc4)cc(C(F)(F)F)c3c2[nH]1	-	-	-	6.3	-	-
O=C(Nc1ccc(-c2ccc([N+](=O)[O-])cc2)cc1)C1CC1	-	-	-	-	.	.
Cc1ccc2c(c1)cc(CN(Cc1ccccc1)S(=O)(=O)c1ccccc1)c1nnnn12	-	-	-	-	.	.
O=C(CC(=O)Nc1cccc(Cl)c1)N/N=C\c1ccc(Cl)cc1	-	-	-	-	.	.
COc1ccc(NC(=O)c2sc(=S)[nH]c2N)cc1	-	-	-	5.0	-	-
CN(C)CCNc1ccnc2c(-c3cccc4cccnc34)cnn12	-	-	-	-	.	.
CC(=O)Nc1ccc(NC(=O)COc2ccc(Cl)cc2Br)cc1	-	-	-	5.1	-	-
CCOC(=O)c1sc(NC(=O)C2CC2)nc1C	-	-	-	13	-	-
CC(C)OC(=O)c1ccc(N2C(=O)C3C4C=CC(C4)C3C2=O)cc1 (centres undefined)	-	-	-	-	.	.
Cn1ncc(Cl)c1C(=O)Nc1ccc(Cl)c(Cl)c1	-	-	-	-	.	.
NC(=O)N/N=C\c1cccc([N+](=O)[O-])c1	-	-	-	7.6	-	-
CCN1CCN(C(=O)CN(C)S(=O)(=O)c2ccc(Br)cc2)CC1	-	-	-	-	.	.
O=C(Nc1c2c(nn1-c1ccc(Cl)cc1)CSC2)c1ccc(Cl)cc1	-	-	-	7.7	-	-
CCOc1cc(/C=C2/SC(=Nc3ccccc3Cl)NC2=O)ccc1OCc1ccccc1	-	-	-	-	.	.
COc1cc(Br)cc(C=Nc2ccc3[nH]ncc3c2)c1O	-	-	-	-	.	.
O=C(Nc1ccc(S(=O)(=O)Nc2nccs2)cc1)C(c1ccccc1)c1ccccc1	-	-	-	5.5	-	-
O=C(O)CCc1nc(-c2ccc(Cl)cc2Cl)no1	-	-	-	-	.	.
Cc1nc(N)n(N)c(=O)c1CCCN1C(=O)c2ccccc2C1=O	-	-	-	-	.	.
SMILES	FBW7 activator	TEAD-YAP inh	MITF inh	GPR151 ag	GPR151 confirm	GPR119 counter
O=C(N/N=C/c1ccccc1O)c1cc(-c2ccc(Br)cc2)n[nH]1	-	-	-	5.5	-	-
COc1cccc(C2=N/C(=C\C=C\c3ccccc3)C(=O)O2)c1	-	-	-	-	.	.
N#Cc1ccc(/C=N/NC(=O)CCc2ccccc2)cc1	-	-	-	6.0	-	-
COc1ccc(/C(O)=C2\C(=O)C(=O)NC2c2ccc3c(c2)OCO3)cc1 (centres undefined)	-	-	-	-	.	.
Cc1nc(N)n(N)c(=O)c1Cc1ccccc1	-	-	-	6.4	-	-
CCOc1ccccc1NC(=O)CCc1nnc2ccc(N3CCCC3)nn12	-	-	-	6.7	-	-
CCN(CC)C(=O)CN(c1ccccc1)S(=O)(=O)c1ccc(C)cc1	-	-	-	6.4	-	-
O=C(N/N=C/c1ccc(O)c(O)c1O)c1ccc(Cl)cc1Cl	-	-	-	-	.	.
O=C(CCCC(=O)N/N=C/c1ccc(O)cc1)N/N=C/c1ccc(O)cc1	-	-	-	-	.	.
O=C(Nc1cccc(C(F)(F)F)c1)C1C2CC3OC(=O)C1C3C2 (centres undefined)	-	-	-	6.3	-	-
COc1cc(OC)nc(CSCCNC(=O)CCl)n1	-	-	-	-	.	.
Cc1ccc(C2=NS(=O)(=O)N(C)C(C(=O)NCc3ccccn3)=C2)cc1	-	-	-	6.9	-	-
CCOC(=O)c1sc(=NC(=O)c2cccc3ccccc23)n(C)c1C	-	-	-	7.8	-	-
COCCNC(=O)c1cccc(OC2CCN(Cc3ccc(F)c(OC)c3)CC2)c1	-	-	-	-	.	.
CC(C)n1cnc2c(NC3CCN(Cc4ccccc4)CC3)nc(Nc3ccccc3)nc21	-	-	-	-	.	.
Cc1ccnc(SCC(=O)N2CCc3ccccc32)n1	-	-	-	5.4	-	-
CCC1CCCCN1C(=O)CSc1nc2nc(C)c(Cc3ccccc3C)c(C)n2n1 (centres undefined)	-	-	-	5.2	-	-
Fc1ccccc1CSc1nnc(-c2cnccn2)n1Cc1ccco1	-	-	-	9.9	-	-
COc1ccc(N2CCN(C3CCCN(C(=O)c4ccc5nccnc5c4)C3)CC2)cc1 (centres undefined)	-	-	-	-	.	.
COC(=O)[C@@H]1CCCN1Cc1ccc2c(c1)CN(Cc1ccccc1)CCO2	-	-	-	-	.	.
COc1cccc(CN2CCN(S(=O)(=O)c3ccccc3)CC2)c1OC	-	-	-	-	.	.
CCOc1ccc(C(=O)Nc2cc(C(=O)N3CCCC3)cn(C)c2=O)cc1OCC	-	-	-	-	.	.
CCN(CC)C(=S)SCc1cn2cccc(C)c2n1	-	-	-	-	.	.
COCCCC1CCN(Cc2nc(-c3ccccn3)no2)CC1	-	-	-	6.7	-	-
CCCCCCOc1ccc(C(=O)Oc2ccc(-c3cccc(-c4ccc(OC(=O)c5ccc(OCCCCCC)cc5)cc4)n3)cc2)cc1	-	-	-	-	.	.
SMILES	FBW7 activator	TEAD-YAP inh	MITF inh	GPR151 ag	GPR151 confirm	GPR119 counter
CCC(=O)OC1(C)C(=O)C=C2C=C(c3ccc(C#N)cc3)OC=C2C1=O (centres undefined)	-	.	-	5.0	-	-
NC(=O)CSc1nnc(-c2cccnc2)n1-c1cccc(C(F)(F)F)c1	-	-	-	-	.	.
CCOC(=O)COc1ccc(S(=O)(=O)Nc2ccc(C(=O)OCC)cc2)cc1	-	-	-	5.0	-	-
Cc1nn(-c2ccccn2)c2c1C(Cl)=C(/C=N/NC(=O)c1ccccc1O)CC2	-	-	-	-	.	.
CCn1c(SCC(=O)Nc2nccs2)nnc1-c1ccccc1O	-	-	-	-	.	.
CN1CCN(c2nc(NC3CCCCC3)c3ccccc3n2)CC1	-	-	-	11.8	-	-

Bioassay records from PubChem BioAssay.
